An excerpt weighted towards active compounds, which were near 2% of everything screened.
PKA-R2B activ – activates the human PKA-R2B holoenzyme complex; AID 504700; P22694+P31323; actives 0.079% (n = 340,000); PKA-R2B holoenzyme dissociation, Cy5-IP20 fluorescence polarization; R2B truncated from residue 108, S112A mutant; 0% DMSO only, 100% 113 µM cGMP; activation, % at 11.4 µM;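 active = activation above a cutoff set at the mean over all compounds plus 3 SD, cut at about 18% in these data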;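 also: higher means more holoenzyme dissociation and a rise in polarization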
Target sequence (P31323 whole entry, looked up, other chains not shown, the tested form may be a part): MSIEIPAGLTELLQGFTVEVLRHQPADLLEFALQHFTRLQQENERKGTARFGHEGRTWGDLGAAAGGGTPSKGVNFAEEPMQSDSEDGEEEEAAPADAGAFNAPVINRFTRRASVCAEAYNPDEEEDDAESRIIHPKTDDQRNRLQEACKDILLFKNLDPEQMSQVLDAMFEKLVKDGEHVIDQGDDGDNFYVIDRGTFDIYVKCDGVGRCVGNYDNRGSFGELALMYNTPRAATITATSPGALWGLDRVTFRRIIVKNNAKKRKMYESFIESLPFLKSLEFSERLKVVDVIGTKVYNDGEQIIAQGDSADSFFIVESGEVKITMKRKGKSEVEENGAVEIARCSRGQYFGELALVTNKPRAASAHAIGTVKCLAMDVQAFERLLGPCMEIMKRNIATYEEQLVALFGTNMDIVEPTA
PKA-R1A activ – activates the PKA-R1A holoenzyme complex; PKA-R1A dissociation, Cy5-IP20 fluorescence polarization; scaled: DMSO 0%, 113 µM cGMP 100%; actives 0.083% (n = 340,000); activation, % at 11.4 µM; P00514+P68181;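 active = percent activation above the mean of all tested compounds plus 3 SD, cut at about 19% in these data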;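 also: higher means more PKAc released from R1A so a rise in polarization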
SUMO Mot1 rescue – inhibitors of SUMOylation pathway: yeast Mot1-301 growth rescue; S. cerevisiae Mot1-301 growth rescue, ATP luminescence, 38.5C; percent above DMSO median, 100 means doubled; growth rescue, % at 18.8 µM; actives 1% (n = 320,000); AID 2716;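 active = every valid replicate shows activation above 250% relative to neutral control wells; inactive = the rest, any valid replicate at or below 250%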;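 also: OY570 slx delta 5 strain wells were the positive control but not used for scaling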
bovine MsrA act – bovine methionine sulfoxide reductase A activation. purified bovine MsrA, absorbance read-out. activation, % at 10.6 µM. actives 0.3% (n = 360,000). AID 602163; in the data active = activation above about 7.5%;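 also: 0% = vehicle and 100% = reference activator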
MsrA inhibitor – bovine MsrA inhibition | purified bovine MsrA, absorbance read-out | inhibition, % at 15.5 µM | actives 0.75% (n = 360,000); in the data active = inhibition above about 4.5%;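 also: 0% = vehicle wells with enzyme and 100% = reference inhibitor wells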
Yeast Mot1 SUMO – inhibits SUMO pathway, affecting Mot1-301 yeast growth. shares compounds with SUMO Mot1 rescue. S. cerevisiae Mot1-301 galactose growth, ATP luminescence, 24 h; -100 = growth of slx-deleted rescue strain. 2,300 tested, under 10 active. growth activity, percent, % at 42 µM;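 active = Signal drops as the depositor expects, and the fitted half-maximal dose is no more than ten times the top valid tested dose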;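 also: more negative values mean stronger growth rescue toward the control strain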
The depositor's hits bear a star; . = no result shown; + = active, no number.

SMILES	PKA-R2B activ	PKA-R1A activ	SUMO Mot1 rescue	bovine MsrA act	MsrA inhibitor	Yeast Mot1 SUMO
Cc1cc(NC(=O)CC2CCCC2)ccc1Br	-6	-2	386*	0	0	-1
Cc1ccc(S(=O)(=O)N(C)c2ccc(OC(=O)CN3C(=O)NC4(CCCC4)C3=O)cc2)cc1C	-3	-9	+	-2	-1	0
CS(=O)(=O)N(CC(=O)Nc1ccccc1C(=O)N1CCCC1)c1ccc2c(c1)OCO2	-5	-6	822*	-1	2	0
COc1ccccc1-c1cc(-c2cc(Cl)ccc2O)n[nH]1	5	7	-5	-6	0	.
Cc1cc([N+](=O)[O-])ccc1NC(=O)CSc1nccc(=O)[nH]1	-9	5	378*	-2	-1	0
COc1ccc(OCc2cc(C(=O)NC3CCc4ccccc43)no2)c(Cl)c1 (stereo unspecified)	-4	11	-7	-1	0	.
CCOC(=O)c1c(C)n(C)c2cc(-c3cccc(C(F)(F)F)c3)c(O)cc12	-7	-6	1	-8	1	.
CO/N=C/c1ccc(Oc2ccc(C)cc2)nc1	-3	-7	495*	-9	0	0
O=S(=O)(NCc1ccc(Cl)cc1)c1ccc(Br)cc1C1CC[C@@H](O)C1 (stereo partly specified)	.	.	.	.	1	.
COC(=O)c1ccc(CSc2nc3ccccc3c(=O)n2CC(C)C)o1	1	-2	839*	-3	0	1
COc1ccc(OC)c(N(CC(=O)N2CCCC2)S(=O)(=O)c2ccccc2)c1	12	7	469*	-11	1	1
O=C(/C=C/c1cccc([N+](=O)[O-])c1)NCCSCc1ccc(Cl)cc1Cl	-6	-15	368*	-2	2	0
S=c1[nH]ccn1-c1cccc(Cl)c1	-4	6	479*	-6	0	-1
O=C(NCc1ccccc1)c1onc(CSc2ccc(Cl)cc2)c1C(=O)NCc1ccccc1	2	2	6	-4	0	.
O=C(CN1c2ccccc2Sc2ccccc21)N/N=C/c1ccc(Cl)cc1	.	.	7	-1	0	.
Nc1nc2c(ncn2[C@@H]2O[C@H](C(=O)N[C@H](Cc3ccccc3)C(=O)O)[C@@H](O)[C@H]2O)c(=O)[nH]1	.	.	.	.	1	.
Cc1nn(CC(N)=O)c(=O)c2ccccc12	1	-7	482*	0	0	0
CCCCN(CCCNC(=S)NCCCc1cnc[nH]1)c1ccc(Br)cn1	.	.	.	-1	-1	.
CC(=O)N/C(=C\c1ccccc1)C(=O)OCC(=O)c1ccccc1	9	6	679*	-5	0	0
Cc1ccc(SCCC(=O)Nc2ccc(OCc3ccccc3)cc2)cc1	-16	-3	968*	-5	-1	0
CCn1c(SCC(=O)Nc2ccc(NC(=O)c3ccco3)cc2)nnc1-c1cccs1	-3	-9	+	-2	0	0
CN(C)C(=O)c1c2c(nc3ccccc13)CCCC2	-7	6	+	-4	0	0
O=C(NCc1ccccc1)[C@@H]1CCCN1C(=O)[C@H]1CCCN1C(=O)c1ccc(OC(F)(F)F)cc1	.	.	.	.	0	.
COc1ccc(/C=N/NC(=O)C(=O)N2CCCC2)cc1	6	5	3	-2	0	.
CCCCn1c(N)c(N(Cc2ccccc2OC)C(=O)c2c(CC)noc2C)c(=O)[nH]c1=O	-6	6	395*	-8	0	1
CN(CCOc1ccc(-c2ccn(S(=O)(=O)c3cccc4ccccc34)n2)cc1)c1ccccn1	0	-9	643*	-1	0	0
O=C1CCC(/C=C/c2ccccc2)=NN1Cc1ccc(Cl)c(Cl)c1	3	-7	659*	-12	1	0

Compound activity from PubChem.
